Consider ten molecules from PubChem BioAssay AID602329 (Broad Institute, 2012).

About 510 (0.14%) of roughly 360,000 compounds were called active. Shown is part of a subset that was picked to be rich in actives. A number with no mark means an inactive call.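 Rule for the calls: active = mean normalized replicate activity at least 40 and at least half of replicates scoring 40 or more; inconclusive = only one of the two criteria met; inactive = mean below 40 and under half of replicates reaching 40.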

The target in the assay is DNA repair and recombination protein RAD54-like (Homo sapiens) (UniProt Q92698). Nature of the assay: inhibitors of human RAD54 branch migration, primary screen, biochemical, fluorescence, single point (AID 602329).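 Note: 0% = median of neutral control wells and 100% = median of positive control wells; inhibitors cause a drop in the FAM fluorescence signal.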 The conditions noted are these: RAD54 Holliday junction branch migration, FAM/BHQ fluorescence; at 10.4 µM; stronger effect = higher value.
Sequence of DNA repair and recombination protein RAD54-like (Homo sapiens) (Q92698 whole entry, looked up): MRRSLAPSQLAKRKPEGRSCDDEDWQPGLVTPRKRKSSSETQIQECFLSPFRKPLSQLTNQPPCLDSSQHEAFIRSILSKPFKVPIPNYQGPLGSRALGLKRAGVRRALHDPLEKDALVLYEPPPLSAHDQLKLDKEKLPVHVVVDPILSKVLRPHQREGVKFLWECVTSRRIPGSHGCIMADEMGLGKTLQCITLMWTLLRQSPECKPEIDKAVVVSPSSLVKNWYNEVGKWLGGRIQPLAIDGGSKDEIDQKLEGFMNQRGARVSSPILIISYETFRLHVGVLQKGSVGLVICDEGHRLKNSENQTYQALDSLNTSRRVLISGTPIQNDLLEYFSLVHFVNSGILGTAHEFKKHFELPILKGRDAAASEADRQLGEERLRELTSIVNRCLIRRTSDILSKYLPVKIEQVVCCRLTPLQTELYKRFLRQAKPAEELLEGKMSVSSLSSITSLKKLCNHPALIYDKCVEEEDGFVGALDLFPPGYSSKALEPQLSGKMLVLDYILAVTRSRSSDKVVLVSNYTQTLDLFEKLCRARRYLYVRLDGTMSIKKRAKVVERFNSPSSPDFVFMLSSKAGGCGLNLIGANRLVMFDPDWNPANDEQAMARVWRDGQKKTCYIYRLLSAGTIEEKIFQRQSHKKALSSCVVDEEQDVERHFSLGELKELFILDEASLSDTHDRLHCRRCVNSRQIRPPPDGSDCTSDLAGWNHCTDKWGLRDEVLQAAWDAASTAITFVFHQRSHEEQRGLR
On to `CN1CCN(c2cc(N3CCNCC3)ccc2[N+](=O)[O-])CC1`, for which the inhibition is 68% (active).
On to `COC(=O)[C@@H]1[C@@H](CO)[C@@H]2Cn3c(ccc(C4=CCCCC4)c3=O)[C@H]1N2CC1CC1`, for which the inhibition was -6.66%.
As to `C[C@H](CO)N1C[C@H](C)[C@H](CN(C)C(=O)Oc2ccc3ccccc3c2)OCc2cnnn2CCCC1=O`, the inhibition is -17.1%.
As to `COC(=O)[C@H]1[C@H](CO)[C@H]2Cn3c(ccc(-c4cccc(F)c4)c3=O)[C@@H]1N2Cc1ccccc1`, the inhibition was 9.7%.
With `O=C(O)[C@H]1[C@H](CO)[C@H]2Cn3c(ccc(-c4ccccc4)c3=O)[C@@H]1N2S(=O)(=O)c1ccccc1F`, the inhibition is 6.58%.
To `COc1cccc(-c2nc3ccc(N4CCN(C)CC4)cc3[nH]2)c1` belongs 19.3%.
To `COc1cccc(-c2ccc3n(c2=O)C[C@@H]2[C@@H](CO)[C@H](C(=O)O)[C@H]3N2C(=O)c2cnccn2)c1` belongs -0.151%.
On to `CCOc1cccc(=NC2CCCCC2)c2c(C)[nH]c(C)c12`, for which the inhibition is 76.8% (active).
To `O=C(O)[C@@H]1[C@@H](CO)[C@@H]2Cn3c(ccc(-c4ccccc4F)c3=O)[C@H]1N2C(=O)c1cccnc1` belongs -3.76%; to `COC(=O)[C@H]1[C@H](CO)[C@H]2Cn3c(ccc(C4=CCCC4)c3=O)[C@@H]1N2C(=O)CC1CC1`, 1.44%.

Usually inhibition stands for the change of the read-out against control, counted positive when it falls.
